Screening data from PubChem BioAssay.
Sampled rows, rich in hits. Any-hit rate of the full collection: about 19%.
TDP1 cell CPT – qHTS for Inhibitors of human tyrosyl-DNA phosphodiesterase 1 (TDP1): qHTS in cells in presence of CPT. hit rate 12% among 420,000. Potency, µM (highest dose often 46.2 µM), without a hit: top-dose activity change, negative = growth inhibition, actives largely listed as inhibitors. chicken DT40 Tdp1-/-;hTDP1 cells + 20 nM CPT, ATP luminescence, 48 h; also: potency is read from the fitted curve at half-maximal effect; nearly all actives have a fitted effect of over 55% in size
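Cell growth measured by CellTiter-Glo luminescence after a minimum 48 h, 37 C compound exposure with 20 nM CPT in Tdp1-knockout DT40 cells stably expressing hTDP1, seeded 400/well; qHTS titration format.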
IL-1B inflam inh – qHTS for Inhibitors of Inflammasome Signaling: IL-1-beta AlphaLISA Primary Screen. AID 743279, 2014. activity change, % at 57.5 µM. THP-1 LPS/ATP IL-1B secretion, AlphaLISA, 16 h; hits give low values. hit rate 4.7% among 360,000; in the data active = activity change below about -50%; inconclusive = mostly about -30% to -49%
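Secreted IL-1B measured by AlphaLISA bead assay after 16 h compound exposure of THP-1 cells; compounds (final up to 57.5 uM) added 1 h before LPS (250 ng/mL) and ATP (1.25 mM) stimulation; lower signal means less secretion.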
TDP1 cell noCPT – qHTS for Inhibitors of human tyrosyl-DNA phosphodiesterase 1 (TDP1): qHTS in cells in absence of CPT; DT40 Tdp1-/- hTDP1 cells, no CPT, ATP luminescence, 48 h; Potency, µM (top dose mostly 46.2 µM), inactives show at the highest dose activity change, negative = growth inhibition, most hits filed as inhibitors; hit rate 15% among 420,000; also: potency is read from the fitted curve at half-maximal effect; nearly all actives have a fitted effect of over 55% in size
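Chicken DT40 Tdp1-/- cells complemented with human TDP1, screened without camptothecin (DMSO vehicle only), 400 cells/well. Compounds pin-transferred, cells incubated at 37 °C for at least 48 hr. Growth read as ATP-dependent luminescence (CellTiter-Glo, 30 min at RT).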
HT1080NT lethal – qHTS for induction of synthetic lethality in tumor cells producing 2HG: qHTS for the HT-1080-NT fibrosarcoma cell line | HT-1080-NT fibrosarcoma viability, CellTiter-Glo ATP luminescence, 48 h | Potency, µM (series often up to 46.1 µM), inactives show top-dose activity, negative = less viability, most hits filed as cytotoxic | hit rate 1.6% among 360,000 | AID 686970, 2013;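 also: NT is the 2HG producing partner of a matched IDH1 knockdown line; potency is read from the fitted curve at half-maximal effect; 0% = DMSO-treated cells and -100% = media-only wells without cells; nearly all actives have a fitted effect of over 55% in size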
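HT-1080-NT fibrosarcoma cells (2HG-overproducing), 750 cells/well in RPMI with 5% FBS, dosed after 2 h and incubated 48 h at 37C. CellTiter-Glo luminescence normalized to DMSO and no-cell wells; concentration-response curves fitted and classed.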
ELG1 repair inh – qHTS screen for small molecules that inhibit ELG1-dependent DNA repair in human embryonic kidney (HEK293T) cells expressing luciferase-tagged ELG1; hit rate 2.3% among 330,000; HEK293T ELG1-luciferase reporter, luminescence, 16 h; DNA damage induced by 5-fluorouridine; Potency, µM (highest dose often 46.1 µM), for inactives: at the top dose activity change, negative = inhibition, usual class: inhibitors; also: potency is read from the fitted curve at half-maximal effect; nearly all actives have a fitted effect of over 55% in size
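Quantitative HTS, concentration-response format. 2,000 cells/well co-treated with 5-fluorouridine and compound, 16 hr in 5% CO2 at 37 °C; ONE-Glo luminescence read after 30 min.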
HT1080 IDH1KD tx – qHTS for induction of synthetic lethality in tumor cells producing 2HG: qHTS for the HT-1080-IDH1KD cell line | hit rate 2% among 360,000 | HT-1080 IDH1 knockdown viability, ATP luminescence, 48 h | AID 686971, 2013 | Potency, µM (doses to about 46.1 µM), for the others: at the top dose activity, negative = toxicity, hits mostly cytotoxic;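 also: potency is read from the fitted curve at half-maximal effect; 0% = DMSO wells and -100% = cell-free medium wells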
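% activity derives from luminescence (CellTiter-Glo), normalised to DMSO and no-cell wells. HT-1080-IDH1KD cells, 750/well, had 48 h compound exposure at 37 °C.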
An asterisk follows results filed as active; i = inactive; ? = inconclusive; . = no result shown; [ ] = remark or other dose. Unless noted, calls follow the shape of the dose curve; as a rule, active = well fitted curve in the direction sought with a large enough effect; inconclusive = small, poorly fitted or top-dose-only effect, or another doubt; inactive = no such curve, though single readings can be large; an effect the other way counts as inactive or inconclusive. Unless noted, % is scaled to controls: 0 for no effect and ±100 for the full control effect.

SMILES	TDP1 cell CPT	IL-1B inflam inh	TDP1 cell noCPT	HT1080NT lethal	ELG1 repair inh	HT1080 IDH1KD tx
Cc1ccc(C)c(NC(=O)Cn2c(=O)oc3cc(S(=O)(=O)NCc4ccccc4)ccc32)c1	13µM*	.	8.2µM*	.	.	.
CCn1c(SCC(=O)NC2CCCC2)nnc1-c1cccnc1	8%	34	-1%	4%	-1%	6%
CCCc1cc(C(=O)N2CCCC(C(=O)c3ccc(Cl)cc3)C2)n(C)n1 (stereo unspecified)	?	0	?	-9%	-3%	-8%
CCN1CCCC1CNc1ncnc2c1[nH]c1ccc(Cl)cc12 (stereo unspecified)	?	-110*	?	15µM*	9%	?
COc1ccc(C2CC(=O)N(CC(=O)NCC3CCCO3)c3ccccc3S2)cc1OC (stereo unspecified)	8%	-22	-1%	13%	1%	7%
C/C(=N\OCC(=O)Nc1ccc2c(c1)OCCO2)c1ccc2c(c1)OCCO2	-10%	-14	-23%	1%	-17%	-5%
COc1cccc(CNC(=O)CSCc2cnn(-c3ccccc3)c2-n2cccc2)c1	?	-9	?	7%	?	8%
CCOC(=O)C(=C1Nc2ccccc2N1)n1c(-c2cccnc2)nc2ccccc21	12µM*	-2	?	-19%	.	-10%
COc1ccccc1Cc1c(-c2ccco2)nc2ccc(Cl)cn12	16µM*	0	23µM*	?	.	?
CCOc1ccccc1C(=O)NC(C(=O)Nc1ccccc1N1CCOCC1)C(C)C (stereo unspecified)	?	-20	?	-3%[9.24 µM]	2%	-2%
Cc1cccc(N2CCN(C(=O)c3cc4c(=O)n(C)c5ccccc5c4n3C)CC2C)c1 (stereo unspecified)	18µM*	-24	9.2µM*	-12%	15µM*	-18%
CCOC(=O)[C@]12CCC=C1N(Cc1cccc3ccccc13)C(=O)[C@H](CC(=O)N1CCSCC1)C2	?	-11	18µM*	?	.	-22%
CCN(CC)C(=O)c1c(NC(=O)c2ccccc2F)sc2c1CCC(C(C)(C)C)C2 (stereo unspecified)	23µM*	.	?	.	.	.
COc1ccc(OCc2cccc(C(=O)Nc3ccc(CN4CCCCC4)cc3)c2)cc1	?	-16	?	-1%	?	-19%
Cc1ccc(/C=N\NC(=O)COc2ccc(C)cc2[N+](=O)[O-])cc1	?	-21	?	0%	-5%	20%
Cn1cccc/c1=N\c1cccc[n+]1C	1.5µM*	0	1µM*	-11%	18µM*	23µM*
CC(C)n1ncc2c(C(=O)N3CCN(c4ccccc4)CC3)cc(-c3ccccc3)nc21	?	-9	?	-27%	?	?
CN(Cc1ccccc1)C(=O)C1CCN(S(=O)(=O)c2ccc(-n3cnnn3)cc2)CC1	5%	-23	-10%	-3%	?	0%
CCOc1cccc(CC(=O)NCc2ccc3c(c2)CCN3C(=O)c2ccc(F)cc2)c1OCC	-14%	.	?	.	.	.
OC(COC(c1ccccc1)c1ccccc1)CN1CCCCC1 (stereo unspecified)	-3%	?	-17%	-11%	1%	-3%
O=c1[nH][nH]c(=O)c2c1[nH]c(=S)n2Cc1ccccc1	0%	8	-3%	2%	.	17%
CCN(c1ccccc1)S(=O)(=O)c1ccc(N2CCN(c3ccc(O)cc3)CC2)nc1	?	?	15µM*	-7%	?	-24%
CCCN=C(N)NCCC[C@H](N)C(=O)O	25%	.	2%	.	.	.
CS(=O)(=O)c1oc(-c2ccc(F)cc2)nc1S(=O)(=O)c1ccc(Cl)cc1	0.58µM*	.	0.82µM*	.	.	.
Cc1ccccc1CSc1nnc(-c2ccncc2)n1C	12%	-12	8%	22%	10%	19%
SMILES	TDP1 cell CPT	IL-1B inflam inh	TDP1 cell noCPT	HT1080NT lethal	ELG1 repair inh	HT1080 IDH1KD tx
O=S1(=O)CC(N2CCCC2)CN1Cc1ccccc1 (stereo unspecified)	-19%	-11	0%	6%	.	5%
CCc1cccc(C)c1NC(=S)NCc1cccn1C	21µM*	-4	?	10%	?	9%
COc1cccc(N2CCN(CC(=O)Nc3ccc(SC(F)F)cc3)CC2)c1	-17%	-28	-9%	-4%	-27%	-9%
CCn1ccnc1CN(C)Cc1cn(C)nc1-c1ccccc1F	29%	-5	0%	9%	-5%	6%
COc1cccc(C(=O)Nc2ccc(C(=O)c3ccccc3)cc2)c1	-19%	-5	16µM*	-19%	-6%	-18%
Cc1nc(-c2ccc(S(=O)(=O)Nc3cc(Cl)ccc3C)cc2)co1	-27%	.	?	.	.	.
COc1ccc2nc(NC(=O)C3CCN(S(=O)(=O)c4cnc[nH]4)CC3)sc2c1	-29%	-23	-16%	-8%	-15%	-10%
CCOC(=O)c1c(C)[nH]c(CCC(=O)Nc2cc(C)ccc2OC)c1C	?	.	16µM*	.	.	.
COC(=O)/C=C1\S/C(=N\N=C\CC(=O)OC)NC1=O	3.7µM*	4	5.2µM*	-1%	13%	-2%
O=C(Nc1cccc(Cl)c1)C1CCCN(C2=NS(=O)(=O)c3ccccc32)C1 (stereo unspecified)	-22%	-12	?	2%	-8%	-1%
CCN1CCN(Cc2ccc(NC(=O)c3cc(NC(=O)c4cnn(-c5ccccc5)c4N)cc(OC)c3)cc2C(F)(F)F)CC1	21µM*	81	21µM*	?	4%	18µM*
